Marburg entry inh: Marburg virus entry inhibition; Potency, µM (titrated, usually from 37.8 µM), actives largely listed as inhibitors; Marburg virus pseudotyped entry inhibition, cell reporter; AID 540276; 300,000 tested, 1.8% active; calls by dose curve; tested in HEK293 cells
VACV mCherry inh: inhibitors of vaccinia virus infection (mCherry reporter signal); Vaccinia virus mCherry reporter infection, fluorescence; Potency, µM (series often up to 36.5 µM), usual class: inhibitors; 310,000 tested, 0.63% active; calls by dose curve; tested in A549 cells; also: nearly all actives have a fitted effect of over 35% in size
LASV entry inh: inhibitors of Lassa virus binding or cell entry; Lassa virus pseudotype entry inhibition, cell reporter; Potency, µM (doses to about 37.9 µM), usual class: inhibitors; 300,000 tested, 1.2% active; calls by dose curve; tested in HEK293 cells; also: nearly all actives have a fitted effect of over 50% in size
FMDV inh: foot and mouth disease virus antiviral activity; FMDV antiviral cell-based qHTS; Potency, µM (series often up to 57.9 µM), hits mostly inhibitors; 410,000 tested, 1.2% active; AID 1159524; calls by dose curve; tested in HEK293T cells; also: read-out not given here; nearly all actives have a fitted effect of over 45% in size
HCMV antiviral: inhibitors of human cytomegalovirus; activity change, negative = inhibition, % at 57.5 µM; HFF cells, HCMV-luciferase reporter, 72 h; hits give low values; 410,000 tested, 4.5% active; in the data active = activity change below about -60%; inconclusive = no clear call, values can overlap the other calls; inactive = above about -39%
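After 16 h attachment at 37C, HFF cells received test compound and HCMV-luciferase (1 PFU/cell); reporter luminescence read 72 h later, data normalized against buffer-only and known inhibitor Salinomycin.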
Vaccinia Venus: inhibitors of vaccinia virus (Venus reporter). Vaccinia virus Venus reporter expression, fluorescence. Potency, µM (top dose mostly 36.5 µM), actives largely listed as inhibitors. 330,000 tested, 0.46% active; calls by dose curve; tested in A549 cells; also: nearly all actives have a fitted effect of over 30% in size
A number is an active result; . = inactive; ? = inconclusive; / = no result given. Only some compounds are listed: those with a hit (about 6.5% of all), similar ones and a draw of the others.

SMILES	Marburg entry inh	VACV mCherry inh	LASV entry inh	FMDV inh	HCMV antiviral	Vaccinia Venus
CCOc1cc2c(cc1/C=C/c1noc(C)c1[N+](=O)[O-])OC(C)C2 (configuration not stated)	.	.	.	.	-61	.
Cc1cc(Cl)c(S(=O)(=O)NC(C(=O)O)C(C)C)cc1OCC(=O)NC1CCCCC1 (configuration not stated)	.	/	.	.	.	/
CN(C)c1ccc(CNC(=O)c2ccccc2NC(=O)c2nsc3ccccc23)cc1	/	.	.	.	.	.
CC(C)(C)NC(=O)C(c1ccc(-c2ccccc2)cc1)N(C[C@H]1CC[C@@H]([C@@H]2CC[C@H](CO)O2)O1)C(=O)c1ccc(C(C)(C)C)cc1 (some centres not stated)	/	.	/	.	-100.7	?
CCCN(CCC)C(=O)Cn1c(=O)n(Cc2ccc(C(=O)NCCc3ccc(Cl)cc3)cc2)c(=O)c2ccccc21	.	.	.	.	.	.
COc1ccc(NC(=O)c2ccco2)cc1NC(=O)C(C)Oc1ccc(Cl)cc1Cl (configuration not stated)	?	.	?	?	-80.1	.
CN1CCO/C1=C(\C(Cl)=C(Cl)Cl)[N+](=O)[O-]	.	.	.	.	.	.
Cc1cccc(/C=C/C(=O)c2cc(Br)ccc(=O)c2O)c1	?	/	?	?	-104	.
CCCCN(CC)C(=O)C1CCCN(c2ncnc3c2nc2n3CCCCC2)C1 (configuration not stated)	/	.	.	.	.	.
CC(=NNC(=S)N1CC2CCC(CC2)C1)c1ccccn1	/	?	/	.	-100	?
COC1=C(OC)C(Cl)=C(CC2C(=O)OC(C)(C)OC2=O)CC1	.	/	/	/	/	/
CC(Oc1cccc(Cl)c1)C(=O)Nc1ccc(S(=O)(=O)N(C)C2CCN(C)CC2)cc1 (configuration not stated)	?	11µM	.	.	.	?
Cc1nc2sccn2c1CN1CCOc2ccc(CN3C[C@@H](C)O[C@@H](C)C3)cc2C1	/	.	/	?	/	.
CCC(=O)N1CCN(c2ccnc3cc(Cl)ccc23)CC1	.	.	.	.	?	.
COc1cc(/C=C(\C#N)C(=O)N2CCOCC2)cc(Br)c1O	?	/	.	.	.	/
O=C(CCn1cnc2ccccc21)N/N=C/C=C/c1ccccc1	?	.	.	.	.	.
CCOc1ccccc1NC(=O)Nc1cc2c(cc1N1CCCCC1)n(CC)c(=O)n2CC	/	.	?	.	-62	.
CC(NC(=O)c1ccc2c(c1)N(Cc1ccc(Cl)cc1)C(=O)c1ccccc1S2=O)c1ccccc1 (configuration not stated)	?	.	.	.	.	.
Cc1ccc(NC(=O)CSc2ncc3c(n2)-c2ccc(Cl)cc2N(C)S3(=O)=O)cc1F	/	.	.	.	.	.
COc1ccc(-c2csc3ncnc(N4CCN(S(=O)(=O)c5cccs5)CC4)c23)cc1	?	.	?	.	-70.6	.
COc1cc(/C=C2\COC/C(=C\c3ccc(O)c(OC)c3)C2=O)ccc1O	?	?	?	18µM	-99	?

Screening results deposited in PubChem BioAssay by National Center for Advancing Translational Sciences (NCATS).
